This is a sample that favours compounds with a hit; in the whole collection about 10% have one here.
G9a block – qHTS Assay for Inhibitors of Histone Lysine Methyltransferase G9a; Histone-lysine N-methyltransferase EHMT2 (Homo sapiens), Q96KQ7; G9a H3K9 monomethylation, AlphaScreen, 2 h; Potency, µM (series often up to 102 µM), without a hit: at the highest dose activity, negative = inhibition, hits mostly inhibitors; 350,000 tested, 8.8% active; further: potency means the concentration at half of the fitted maximal effect; nearly all actives have a fitted effect of over 75% in size
Target sequence (Q96KQ7 913-1193 limits assumed): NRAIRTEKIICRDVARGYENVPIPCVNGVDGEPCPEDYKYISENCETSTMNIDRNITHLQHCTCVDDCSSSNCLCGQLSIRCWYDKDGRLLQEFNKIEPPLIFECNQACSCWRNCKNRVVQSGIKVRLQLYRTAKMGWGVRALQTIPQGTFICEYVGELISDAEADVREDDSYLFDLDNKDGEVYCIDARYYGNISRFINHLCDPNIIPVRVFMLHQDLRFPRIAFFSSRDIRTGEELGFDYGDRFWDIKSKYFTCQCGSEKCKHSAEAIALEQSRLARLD
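Signal arises when biotinylated H3K9 peptide, once monomethylated, bridges streptavidin donor and antibody-captured acceptor beads. Enzyme at 20 nM was preincubated 15 min with test compounds; peptide 500 nM and SAM 20 uM then reacted for 2 h.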
CCT chaperon mod – High-Throughput Screening for Modulators of Cytosolic Chaperonin Activity; purified chaperonin ATPase assay, HTRF ADP detection, 30 min; activity change, % (no concentration beside the values), hits read low; 360,000 tested, 0.3% active; AID 651819, 2012; in the data active means activity change below about -30%
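First, chaperonin was dispensed at 40 nM or 20 nM final depending on batch activity. Next, compounds were pinned at 76 uM and ATP added at 10 uM. After 30 min at 37 °C, ADP detection reagents ran 30 min at ambient temperature.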
Sfp PPTase inh – qHTS Assay for Inhibitors of Bacillus subtilis Sfp phosphopantetheinyl transferase (PPTase); 310,000 tested, 3.5% active; Potency, µM, without a hit: largest response in the series, negative = inhibition, actives largely listed as inhibitors; 4'-phosphopantetheinyl transferase ffp (Bacillus subtilis), Q9F4F7; Biochemical Sfp PPTase activity, qHTS;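 further: the enzyme is Sfp with the accession as filed and its product quenches rhodamine fluorescence; potency means the concentration at half of the fitted maximal effect; 0% = enzyme reaction without inhibitor and -100% = no enzyme wells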
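Reaction rates are the 30-min fluorescence difference (ex 525, em 598 nm) in wells containing 15 nM Sfp, 5 uM rhodamine-CoA and 12.5 uM BHQ-2-YbbR at pH 7.6 with 10 mM MgCl2.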
VDR inhibitor – Inhibitors of the vitamin D receptor (VDR): qHTS | Vitamin D3 receptor (Homo sapiens), P11473 | VDR-SRC2-3 peptide fluorescence polarization, 2 h | Potency, µM, for inactives: max response, negative = inhibition, most hits filed as inhibitors | 400,000 tested, 0.93% active; further: potency means the concentration at half of the fitted maximal effect
Target sequence (P11473 whole entry, looked up): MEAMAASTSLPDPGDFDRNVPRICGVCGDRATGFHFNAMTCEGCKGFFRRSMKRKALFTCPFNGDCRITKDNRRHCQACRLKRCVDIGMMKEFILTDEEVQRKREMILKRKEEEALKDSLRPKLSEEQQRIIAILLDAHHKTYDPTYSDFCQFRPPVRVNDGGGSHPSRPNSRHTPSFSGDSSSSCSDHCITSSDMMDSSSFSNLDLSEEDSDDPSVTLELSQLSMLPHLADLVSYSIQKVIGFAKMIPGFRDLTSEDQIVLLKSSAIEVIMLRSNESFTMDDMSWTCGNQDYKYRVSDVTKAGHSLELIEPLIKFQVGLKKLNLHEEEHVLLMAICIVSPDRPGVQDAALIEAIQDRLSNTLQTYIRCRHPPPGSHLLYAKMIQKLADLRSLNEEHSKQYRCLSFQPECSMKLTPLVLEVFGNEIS
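Inhibition of the VDR/SRC2-3 peptide interaction is quantified by fluorescence polarization. Compounds (23 nl, pintool) incubate with the reagents for 2 hours at ambient room temperature.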
PLK1 PBD inh – qHTS for Inhibitors of PLK1-PDB (polo-like kinase 1 - polo-box domain): Primary Screen; Serine/threonine-protein kinase PLK1 (Homo sapiens), P53350; Plk1 PBD binding of FITC phosphopeptide, fluorescence polarization; Potency, µM, for inactives: max response, negative = inhibition, usual class: inhibitors; 360,000 tested, 2.8% active; AID 720504, 2013; further: potency means the concentration at half of the fitted maximal effect; series mostly up to about 57 µM; nearly all actives have a fitted effect of over 65% in size
Mm-Cpn inhibitor – Inhibitors of TCP-1 ring complex (TRiC) of Methanococcus maripaludis (MmCpn): qHTS | 330,000 tested, 0.031% active | purified Mm-Cpn ATPase, ADP Transcreener TR-FRET | AID 504842, 2011 | Potency, µM (series often up to 76.9 µM), inactives show top-dose activity, negative = inhibition, usual class: inhibitors; further: potency means the concentration at half of the fitted maximal effect; nearly all actives have a fitted effect of over 80% in size
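Eu-cryptate anti-ADP/ADP-d2 competition gives a ratio inversely related to ADP. Enzyme at 25 nM was pre-exposed to compound for 10 min, then given 10 uM ATP for 30 min, 37°C throughout.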
TbPYK inh – qHTS of Trypanosoma Brucei Inhibitors: Confirmatory Assay for Cherry-picked Compounds; Potency, µM (top dose mostly 76.9 µM), for inactives: at the highest dose activity change, negative = inhibition, hits mostly inhibitors; recombinant TbPYK, Kinase-Glo ATP luminescence; 890 tested, 67% active; shares compounds with PLK1 PBD inh; further: potency means the concentration at half of the fitted maximal effect; nearly all actives have a fitted effect of over 70% in size
TbPYK ADP-Glo – qHTS of Trypanosoma Brucei Inhibitors: Orthogonal Assay for Cherry-picked Compounds; shares compounds with PLK1 PBD inh; recombinant TbPYK, ADP-Glo luminescence, 60 min; Potency, µM (titrated, usually from 76.9 µM), for the others: at the top dose activity change, negative = inhibition, hits mostly inhibitors; 890 tested, 62% active; AID 720584, 2013; further: potency means the concentration at half of the fitted maximal effect; nearly all actives have a fitted effect of over 75% in size
* marks the source's active call; other numbers are inactive results; [ ] = another dose, or the depositor's remark. Unless noted, the call rests on the fitted dose curve; in most records, active means well fitted curve in the direction sought with a large enough effect; inconclusive means small, poorly fitted or top-dose-only effect, or another doubt; inactive means no such curve, though single readings can be large; an effect the other way counts as inactive or inconclusive. Unless noted, on the % scale 0 is the no-effect control and ±100 the full control effect.

How did CCOc1ccc(CCNC(=O)CCc2c(C)nc3c4c(C)cc(C)nc4nn3c2C)cc1 do in these assays?
G9a block: -13%[59 µM]; VDR inhibitor: 5%

Results for O=C(CSc1nc2c([nH]c3ccccc32)c(=O)n1-c1ccccc1)N1CCCC1 ?
G9a block: -4%[59 µM]; VDR inhibitor: 8%

Results for Fc1cccc(C[n+]2csc3ccccc32)c1 ?
G9a block: 11µM*; CCT chaperon mod: 0; Sfp PPTase inh: 20µM*; VDR inhibitor: 32µM*; PLK1 PBD inh: 24µM*; Mm-Cpn inhibitor: 0%; TbPYK inh: inconclusive; TbPYK ADP-Glo: 13µM*

What do the screens show for `Cc1cc(C)c(OCCCCNCc2ccccc2)c(Cl)c1`?
G9a block: 35%[0.501 µM]; CCT chaperon mod: -6; Sfp PPTase inh: -15%; VDR inhibitor: 27%; PLK1 PBD inh: -4%; Mm-Cpn inhibitor: 1%

What do the screens show for `Cc1ccc(/C=C/C(=O)NCCc2cccc(Cl)c2)o1`?
G9a block: -39%[0.501 µM]; CCT chaperon mod: -2; Sfp PPTase inh: 20µM*; VDR inhibitor: 79µM*; PLK1 PBD inh: 30µM*; Mm-Cpn inhibitor: -1%; TbPYK inh: 3.5µM*; TbPYK ADP-Glo: 4µM*

Results for CC1CCCN(C(=O)Cn2ncc3c([nH]c4ccccc43)c2=O)C1 (stereo not given) ?
G9a block: -4%[59 µM]; VDR inhibitor: 7%

What do the screens show for `CN(C)c1ccc(/C=C/c2ccc3c4ccccc4ccc3[n+]2-c2ccccc2)cc1`?
G9a block: 16µM*; CCT chaperon mod: -1; Sfp PPTase inh: 14µM*; VDR inhibitor: 46%; PLK1 PBD inh: -15%; Mm-Cpn inhibitor: inconclusive; TbPYK inh: 32µM*; TbPYK ADP-Glo: 7%

What do the screens show for `Cn1c(=S)[nH]c2scc(-c3cccs3)c2c1=O`?
G9a block: 10µM*; CCT chaperon mod: -36*; Sfp PPTase inh: inconclusive; VDR inhibitor: -23%; PLK1 PBD inh: inconclusive; Mm-Cpn inhibitor: inconclusive; TbPYK inh: 11µM*; TbPYK ADP-Glo: 14µM*

What do the screens show for `COc1cc(C2Nn3c(nnc3-c3ccccc3OC)S2)ccc1O` (stereo not given)?
G9a block: 0.63µM*; CCT chaperon mod: 3; Sfp PPTase inh: inconclusive; VDR inhibitor: 1%; PLK1 PBD inh: 21µM*; Mm-Cpn inhibitor: 2%; TbPYK inh: 0.22µM*; TbPYK ADP-Glo: 4µM*

What do the screens show for `CCCS(=O)(=O)c1cscc1NC(=O)c1c(-c2c(F)cccc2Cl)noc1C`?
G9a block: -4%; CCT chaperon mod: 2; Sfp PPTase inh: 0%; VDR inhibitor: -4%; PLK1 PBD inh: 4%; Mm-Cpn inhibitor: -9%; TbPYK inh: 13µM*; TbPYK ADP-Glo: 14µM*

Results for COc1ccccc1-c1nnc(SCCOc2ccccc2C)o1 ?
G9a block: 46%[59 µM]; VDR inhibitor: 14%

How did CC(=O)NS(=O)(=O)c1ccc(NC(=O)/C=C/c2ccc(C)o2)cc1 do in these assays?
G9a block: 22µM*; CCT chaperon mod: 1; Sfp PPTase inh: 5µM*; VDR inhibitor: -17%; PLK1 PBD inh: 21µM*; Mm-Cpn inhibitor: 1%; TbPYK inh: 5µM*; TbPYK ADP-Glo: 7.9µM*

How did O=C(COc1ccccc1Cl)OCc1cc(=O)n2nc(C3CC3)sc2n1 do in these assays?
G9a block: 4%[59 µM]; VDR inhibitor: 15%

What do the screens show for `O=C(Nc1nc(-c2ccccc2)cs1)c1cccs1`?
G9a block: -6%; CCT chaperon mod: -1; Sfp PPTase inh: -2%; VDR inhibitor: -3%; PLK1 PBD inh: 1%; Mm-Cpn inhibitor: -6%

How did CC1(C)CC2/C(CO)=C/C=C/[C@](C)(O)CC[C@]21O (stereo not given in full) do in these assays?
Sfp PPTase inh: 8%; VDR inhibitor: -3%

How did CCCC(C)c1nnc(NC(=O)c2cc(C(=O)OC)cc([N+](=O)[O-])c2)s1 (stereo not given) do in these assays?
G9a block: 8.9µM*; CCT chaperon mod: 2; Sfp PPTase inh: 14µM*; VDR inhibitor: 50µM*; PLK1 PBD inh: 6µM*; Mm-Cpn inhibitor: -1%; TbPYK inh: 3.5µM*; TbPYK ADP-Glo: 14µM*

What do the screens show for `Cc1nc2sc3c(NCc4ccco4)ncnc3c2c2c1COC(C)(C)C2`?
G9a block: inconclusive; CCT chaperon mod: -5; Sfp PPTase inh: 7%; VDR inhibitor: 14%; PLK1 PBD inh: -4%; Mm-Cpn inhibitor: 1%

Results for O=S(=O)(NCCC1=CCCCC1)c1cccc(S(=O)(=O)N2CCOCC2)c1 ?
G9a block: inconclusive; CCT chaperon mod: 0; Sfp PPTase inh: 14%; VDR inhibitor: -27%; PLK1 PBD inh: 2.7µM*; Mm-Cpn inhibitor: 0%; TbPYK inh: 0%; TbPYK ADP-Glo: -6%

How did O=C(CC(c1cccs1)N1Cc2ccccc2C1=O)Nc1ccccc1F (stereo not given) do in these assays?
G9a block: -6%[59 µM]; VDR inhibitor: -4%

How did CCc1ccccc1NC(=O)CC(C)n1nc(C)cc1C (stereo not given) do in these assays?
G9a block: 4%[59 µM]; VDR inhibitor: 2%

How did CCCOc1ccc(/C(O)=C2\C(=O)C(=O)N(CCCOC)C23C(=O)N(C)c2ccccc23)cc1 (stereo not given) do in these assays?
G9a block: -38%[2.33 µM]; CCT chaperon mod: -8; Sfp PPTase inh: 2%; VDR inhibitor: 26%; PLK1 PBD inh: 0%; Mm-Cpn inhibitor: 1%

Screening data as filed in PubChem.
